In the supplement of paper PMC10849652:
Of roughly 8,800 targets only a part is listed; those with a hit were picked by preference. About 0.5% of all pairs of compound and target were hits. Values without a mark were called inactive.

Experiments:
Assay in all cases: log2 fold change, soluble protein after heating vs DMSO (PISA); higher = thermal stabilisation; K562 lysate, 10 uM; active = over 0.2 and 3.5 SD of the protein, either way, in both replicates (recomputed)
alvocidib = compound: CN1CC[C@H](c2c(O)cc(O)c3c(=O)cc(-c4ccccc4Cl)oc23)[C@H](O)C1 [alvocidib]
In short: (§1)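 K562 pellets were dounce-homogenised in PBS pH 7.4 containing 1 mM MgCl2, and the crude extract, at 1 mg/mL protein, was exposed to 10 μM compound for 30 min. Aliquots were heated for 3 min across 48°C-58°C, pooled, brought to 0.5% NP-40 at 4°C and spun at 21,000xg for 90 min, with the supernatant taken as soluble protein. TMTpro 16plex LC-MS/MS with equalised channel sums quantified that protein. Values are log-two fold changes in thermal stability relative to solvent controls, taken from duplicates.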

Tubastatin A = compound: CN1CCc2c(c3ccccc3n2Cc2ccc(C(=O)NO)cc2)C1 [Tubastatin A]
In short: as §1

[1] = compound: CNC(=O)C1=CC=CC=C1NC2=NC(=NC=C2Cl)NC3=C(C=C(C=C3)N4CCOCC4)OC
In short: as §1

defactinib = compound: CNC(=O)c1ccc(Nc2ncc(C(F)(F)F)c(NCc3nccnc3N(C)S(C)(=O)=O)n2)cc1 [defactinib]
In short: as §1

[2] = compound: CNc1nc(-c2ccc3c(N)n[nH]c3c2)cc(N2C[C@@H](C(=O)NC3CCCCC3)CC[C@H]2C)n1
In short: as §1

encorafenib = compound: COC(=O)N[C@@H](C)CNc1nccc(-c2cn(C(C)C)nc2-c2cc(Cl)cc(NS(C)(=O)=O)c2F)n1 [encorafenib]
In short: as §1

[3] = compound: COC(=O)[C@H](CCSC)NC(=O)C1=C(C=C(C=C1)NC[C@H](CS)N)C2=CC=CC=C2
In short: as §1

alisertib = compound: COc1cc(Nc2ncc3c(n2)-c2ccc(Cl)cc2C(c2c(F)cccc2OC)=NC3)ccc1C(=O)O [alisertib]
In short: as §1

[4] = compound: COc1cc2nc(-c3cc(F)ccc3O)nc(N[C@@H]3CNC[C@H]3C(C)(C)O)c2cc1OC
In short: as §1

gefitinib = compound: COc1cc2ncnc(Nc3ccc(F)c(Cl)c3)c2cc1OCCCN1CCOCC1 [gefitinib]
In short: as §1

lapatinib = compound: CS(=O)(=O)CCNCc1ccc(-c2ccc3ncnc(Nc4ccc(OCc5cccc(F)c5)c(Cl)c4)c3c2)o1 [lapatinib]
In short: as §1

pictilisib = compound: CS(=O)(=O)N1CCN(Cc2cc3nc(-c4cccc5[nH]ncc45)nc(N4CCOCC4)c3s2)CC1 [pictilisib]
In short: as §1

crizotinib = compound: C[C@@H](Oc1cc(-c2cnn(C3CCNCC3)c2)cnc1N)c1c(Cl)ccc(F)c1Cl [crizotinib]
In short: as §1

[5] = compound: C[C@H](C1=CC=C(C=C1)C(=O)NC2=C3C=CNC3=NC=C2)N
In short: as §1

duvelisib = compound: C[C@H](Nc1ncnc2nc[nH]c12)c1cc2cccc(Cl)c2c(=O)n1-c1ccccc1 [duvelisib]
In short: as §1

gandotinib = compound: Cc1cc(Nc2cc(CN3CCOCC3)c3nc(C)c(Cc4ccc(Cl)cc4F)n3n2)n[nH]1 [gandotinib]
In short: as §1

tozasertib = compound: Cc1cc(Nc2cc(N3CCN(C)CC3)nc(Sc3ccc(NC(=O)C4CC4)cc3)n2)n[nH]1 [tozasertib]
In short: as §1

doramapimod = compound: Cc1ccc(-n2nc(C(C)(C)C)cc2NC(=O)Nc2ccc(OCCN3CCOCC3)c3ccccc23)cc1 [doramapimod]
In short: as §1

bafetinib = compound: Cc1ccc(NC(=O)c2ccc(CN3CC[C@H](N(C)C)C3)c(C(F)(F)F)c2)cc1Nc1nccc(-c2cncnc2)n1 [bafetinib]
In short: as §1

[6] = compound: Cc1cccc(CC(=O)N2CCc3c2ccc(-c2cn(C)c4ncnc(N)c24)c3F)n1
In short: as §1

Sequence of UniProt Q9Y4P3 (Q9Y4P3 whole entry, looked up): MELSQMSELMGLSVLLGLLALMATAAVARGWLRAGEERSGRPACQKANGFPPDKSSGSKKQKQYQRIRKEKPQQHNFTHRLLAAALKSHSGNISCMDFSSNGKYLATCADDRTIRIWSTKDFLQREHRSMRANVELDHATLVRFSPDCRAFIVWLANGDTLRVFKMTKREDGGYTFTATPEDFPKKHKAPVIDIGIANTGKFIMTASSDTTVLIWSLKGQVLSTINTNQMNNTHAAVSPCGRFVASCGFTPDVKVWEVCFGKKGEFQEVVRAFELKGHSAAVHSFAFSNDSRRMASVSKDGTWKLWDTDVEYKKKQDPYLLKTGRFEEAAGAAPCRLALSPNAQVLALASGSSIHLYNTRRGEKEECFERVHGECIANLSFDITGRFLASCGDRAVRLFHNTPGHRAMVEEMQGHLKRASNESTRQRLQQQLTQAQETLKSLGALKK
Sequence of UniProt Q5JUR7 (Q5JUR7 whole entry, looked up): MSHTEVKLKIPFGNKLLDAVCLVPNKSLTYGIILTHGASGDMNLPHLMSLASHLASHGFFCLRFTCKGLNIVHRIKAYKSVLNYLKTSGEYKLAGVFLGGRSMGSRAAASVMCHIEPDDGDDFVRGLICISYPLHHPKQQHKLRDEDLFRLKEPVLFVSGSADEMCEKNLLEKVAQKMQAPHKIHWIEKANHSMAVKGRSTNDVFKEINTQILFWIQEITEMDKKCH
Sequence of UniProt Q9H892 (Q9H892 whole entry, looked up): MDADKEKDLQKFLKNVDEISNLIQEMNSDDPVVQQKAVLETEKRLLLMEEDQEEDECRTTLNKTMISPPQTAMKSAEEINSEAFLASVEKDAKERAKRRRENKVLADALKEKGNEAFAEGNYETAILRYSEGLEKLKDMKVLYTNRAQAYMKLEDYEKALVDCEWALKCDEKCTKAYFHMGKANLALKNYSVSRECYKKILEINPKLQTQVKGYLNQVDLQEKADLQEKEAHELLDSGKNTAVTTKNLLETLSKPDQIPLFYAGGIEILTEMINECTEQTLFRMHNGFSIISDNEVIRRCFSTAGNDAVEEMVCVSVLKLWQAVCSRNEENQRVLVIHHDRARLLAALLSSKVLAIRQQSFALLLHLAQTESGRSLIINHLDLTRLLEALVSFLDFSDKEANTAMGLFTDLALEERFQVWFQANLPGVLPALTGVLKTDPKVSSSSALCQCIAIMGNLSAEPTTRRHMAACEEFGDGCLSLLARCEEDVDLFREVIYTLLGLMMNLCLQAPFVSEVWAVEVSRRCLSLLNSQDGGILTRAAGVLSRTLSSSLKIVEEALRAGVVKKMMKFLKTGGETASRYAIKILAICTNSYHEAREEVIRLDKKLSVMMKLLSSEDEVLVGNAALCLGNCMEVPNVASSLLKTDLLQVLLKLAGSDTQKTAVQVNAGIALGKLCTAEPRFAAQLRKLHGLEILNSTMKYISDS
Sequence of UniProt Q13595 (Q13595 whole entry, looked up): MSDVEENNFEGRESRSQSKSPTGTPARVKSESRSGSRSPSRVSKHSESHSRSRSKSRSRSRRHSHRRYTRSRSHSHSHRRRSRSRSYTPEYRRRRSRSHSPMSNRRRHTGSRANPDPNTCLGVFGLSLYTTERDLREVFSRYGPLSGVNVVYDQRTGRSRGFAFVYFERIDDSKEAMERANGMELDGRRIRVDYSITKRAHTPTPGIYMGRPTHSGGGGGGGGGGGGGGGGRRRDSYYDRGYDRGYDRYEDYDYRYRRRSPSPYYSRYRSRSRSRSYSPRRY
Sequence of UniProt Q8IWV7 (Q8IWV7 whole entry, looked up): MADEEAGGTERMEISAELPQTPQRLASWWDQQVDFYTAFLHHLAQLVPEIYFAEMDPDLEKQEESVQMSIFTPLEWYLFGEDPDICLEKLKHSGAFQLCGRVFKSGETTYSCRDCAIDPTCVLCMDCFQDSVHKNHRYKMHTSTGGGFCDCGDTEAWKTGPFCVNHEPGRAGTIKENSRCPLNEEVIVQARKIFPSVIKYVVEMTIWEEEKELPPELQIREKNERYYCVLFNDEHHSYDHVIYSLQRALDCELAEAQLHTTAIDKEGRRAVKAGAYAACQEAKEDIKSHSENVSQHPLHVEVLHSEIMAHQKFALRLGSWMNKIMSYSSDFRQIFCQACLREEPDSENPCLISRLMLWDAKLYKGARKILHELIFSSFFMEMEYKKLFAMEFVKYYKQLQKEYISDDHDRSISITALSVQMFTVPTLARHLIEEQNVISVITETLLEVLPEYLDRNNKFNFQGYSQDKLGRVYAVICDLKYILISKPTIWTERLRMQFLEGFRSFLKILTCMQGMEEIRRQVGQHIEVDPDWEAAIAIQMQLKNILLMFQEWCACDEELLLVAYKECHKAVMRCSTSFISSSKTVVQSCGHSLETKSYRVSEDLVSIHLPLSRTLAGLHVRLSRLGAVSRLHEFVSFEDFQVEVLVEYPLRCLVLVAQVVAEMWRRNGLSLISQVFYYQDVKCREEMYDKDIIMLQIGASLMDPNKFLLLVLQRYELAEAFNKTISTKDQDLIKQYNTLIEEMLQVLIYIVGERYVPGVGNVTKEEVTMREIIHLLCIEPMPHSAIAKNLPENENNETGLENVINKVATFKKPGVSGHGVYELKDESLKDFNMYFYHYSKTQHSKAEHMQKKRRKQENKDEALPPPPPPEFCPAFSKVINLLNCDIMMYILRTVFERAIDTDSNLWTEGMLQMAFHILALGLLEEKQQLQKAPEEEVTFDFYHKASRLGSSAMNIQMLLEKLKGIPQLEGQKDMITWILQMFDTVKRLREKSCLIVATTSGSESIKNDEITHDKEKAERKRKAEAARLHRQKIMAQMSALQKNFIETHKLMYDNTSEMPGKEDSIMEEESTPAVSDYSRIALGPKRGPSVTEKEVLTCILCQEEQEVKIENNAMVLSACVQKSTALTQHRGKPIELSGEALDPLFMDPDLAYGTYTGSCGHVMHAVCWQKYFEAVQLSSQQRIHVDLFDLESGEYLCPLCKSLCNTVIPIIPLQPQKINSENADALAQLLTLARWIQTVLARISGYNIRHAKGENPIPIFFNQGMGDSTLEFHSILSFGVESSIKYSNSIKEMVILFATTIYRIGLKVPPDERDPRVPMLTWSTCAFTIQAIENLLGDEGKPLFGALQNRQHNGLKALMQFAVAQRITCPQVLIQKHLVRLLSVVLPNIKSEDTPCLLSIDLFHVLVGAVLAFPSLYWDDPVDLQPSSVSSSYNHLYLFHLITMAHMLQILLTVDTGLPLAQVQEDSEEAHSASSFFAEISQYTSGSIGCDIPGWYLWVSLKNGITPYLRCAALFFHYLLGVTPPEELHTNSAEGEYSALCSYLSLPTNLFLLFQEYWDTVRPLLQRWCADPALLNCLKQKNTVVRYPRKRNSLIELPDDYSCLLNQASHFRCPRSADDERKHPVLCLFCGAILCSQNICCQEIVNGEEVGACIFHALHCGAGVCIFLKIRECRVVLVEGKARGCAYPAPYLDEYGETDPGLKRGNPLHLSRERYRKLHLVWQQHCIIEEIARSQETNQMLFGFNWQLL
Sequence of UniProt P48553 (P48553 whole entry, looked up): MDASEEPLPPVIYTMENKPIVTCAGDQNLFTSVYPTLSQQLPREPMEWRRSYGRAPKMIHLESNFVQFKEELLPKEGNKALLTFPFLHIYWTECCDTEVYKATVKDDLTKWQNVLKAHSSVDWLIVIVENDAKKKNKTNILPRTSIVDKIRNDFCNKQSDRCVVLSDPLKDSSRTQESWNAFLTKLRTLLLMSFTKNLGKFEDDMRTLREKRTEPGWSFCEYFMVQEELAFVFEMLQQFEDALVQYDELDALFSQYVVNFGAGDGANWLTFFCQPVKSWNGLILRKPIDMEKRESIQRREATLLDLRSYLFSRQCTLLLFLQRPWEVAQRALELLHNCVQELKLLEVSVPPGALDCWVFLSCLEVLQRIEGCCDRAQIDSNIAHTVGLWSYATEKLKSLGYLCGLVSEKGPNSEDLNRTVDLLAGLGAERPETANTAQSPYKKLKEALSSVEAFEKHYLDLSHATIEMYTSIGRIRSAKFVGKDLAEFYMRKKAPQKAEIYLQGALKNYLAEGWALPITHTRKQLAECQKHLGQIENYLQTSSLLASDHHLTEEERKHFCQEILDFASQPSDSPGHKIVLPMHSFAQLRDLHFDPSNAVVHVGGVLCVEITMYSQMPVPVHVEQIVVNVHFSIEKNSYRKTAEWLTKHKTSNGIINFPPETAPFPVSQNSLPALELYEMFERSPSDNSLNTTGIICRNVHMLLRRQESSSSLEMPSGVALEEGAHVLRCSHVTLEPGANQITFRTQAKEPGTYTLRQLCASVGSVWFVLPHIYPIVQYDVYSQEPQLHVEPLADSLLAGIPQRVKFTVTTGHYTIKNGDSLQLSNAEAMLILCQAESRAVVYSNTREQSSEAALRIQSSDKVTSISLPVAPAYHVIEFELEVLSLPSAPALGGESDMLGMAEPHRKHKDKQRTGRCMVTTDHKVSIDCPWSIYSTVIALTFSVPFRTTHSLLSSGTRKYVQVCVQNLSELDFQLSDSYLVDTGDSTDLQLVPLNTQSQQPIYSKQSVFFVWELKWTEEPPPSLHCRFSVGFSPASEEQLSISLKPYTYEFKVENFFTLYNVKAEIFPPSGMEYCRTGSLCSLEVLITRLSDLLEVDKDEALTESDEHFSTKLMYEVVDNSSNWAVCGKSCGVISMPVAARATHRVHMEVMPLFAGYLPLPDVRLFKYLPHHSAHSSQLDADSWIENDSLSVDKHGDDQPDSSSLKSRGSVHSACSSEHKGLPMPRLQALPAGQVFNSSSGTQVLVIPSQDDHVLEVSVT
Sequence of UniProt P43897 (P43897 whole entry, looked up): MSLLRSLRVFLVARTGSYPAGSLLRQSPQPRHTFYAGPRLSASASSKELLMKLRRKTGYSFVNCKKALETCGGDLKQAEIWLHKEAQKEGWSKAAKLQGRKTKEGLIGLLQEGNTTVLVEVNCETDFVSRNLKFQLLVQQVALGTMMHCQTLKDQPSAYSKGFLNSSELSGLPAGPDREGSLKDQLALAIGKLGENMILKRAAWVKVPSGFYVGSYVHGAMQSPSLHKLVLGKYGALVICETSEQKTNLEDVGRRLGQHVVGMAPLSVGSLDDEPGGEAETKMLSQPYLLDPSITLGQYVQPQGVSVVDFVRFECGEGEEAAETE

Target | log2 fold change (alvocidib) | log2 fold change (Tubastatin A) | log2 fold change [1] | log2 fold change (defactinib) | log2 fold change [2] | log2 fold change (encorafenib) | log2 fold change [3] | log2 fold change (alisertib) | log2 fold change [4] | log2 fold change (gefitinib) | log2 fold change (lapatinib) | log2 fold change (pictilisib) | log2 fold change (crizotinib) | log2 fold change [5] | log2 fold change (duvelisib) | log2 fold change (gandotinib) | log2 fold change (tozasertib) | log2 fold change (doramapimod) | log2 fold change (bafetinib) | log2 fold change [6]
TIMM44 (UniProt O43615) | 0.001 | 0.083 | 0.039 | 0.018 | -0.017 | 0.056 | 0.08 | 0.082 | -0.04 | 0.017 | 0.04 | 0.022 | 0.055 | 0.009 | -0.003 | 0.136 | 0.019 | 0.058 | -0.067 | 0.065
TYW3 (UniProt Q6IPR3) | -0.033 | 0.014 | -0.007 | -0.021 | 0.061 | 0.027 | -0.064 | -0.03 | 0.019 | 0.01 | -0.014 | 0.008 | -0.022 | -0.144 | 0.018 | 0.1 | 0 | 0.054 | 0.051 | 0.176
TSFM (UniProt P43897) | 0.036 | -0.088 | 0.017 | 0.015 | 0.01 | -0.017 | 0.13 | -0.021 | 0.017 | 0.018 | 0.003 | -0.007 | -0.056 | 0.012 | 0.025 | -0.122 | 0.047 | 0.06 | -0.026 | -0.034
UBR1 (UniProt Q8IWV7) | -0.018 | -0.026 | 0.009 | 0.001 | -0.03 | 0.033 | 0.055 | 0.003 | -0.007 | 0.016 | -0.018 | -0.035 | -0.082 | -0.046 | 0.01 | -0.081 | 0 | 0.039 | -0.065 | 0.032
TUBB (UniProt P07437) | 0.01 | -0.035 | -0.001 | 0.007 | 0.007 | -0.013 | 0.081 | 0.014 | -0.012 | -0.031 | -0.035 | -0.002 | -0.043 | -0.005 | 0.008 | 0.065 | -0.022 | -0.047 | 0.024 | -0.01
TRAPPC10 (UniProt P48553) | -0.034 | -0.074 | 0.01 | -0.034 | 0.011 | 0.009 | -0.047 | 0.015 | -0.001 | -0.029 | 0 | 0 | -0.034 | -0.101 | -0.016 | 0.022 | -0.01 | -0.027 | -0.007 | 0.074
TRA2A (UniProt Q13595) | -0.007 | -0.079 | -0.033 | 0.171 | 0.031 | -0.017 | 0.068 | -0.188 | 0.017 | 0.118 | -0.012 | 0.032 | -0.184 | -0.048 | -0.048 | -0.011 | 0.015 | 0.086 | 0.042 | 0.053
TOX4 (UniProt O94842) | -0.16 | -0.006 | 0.027 | 0.025 | -0.022 | -0.011 | -0.082 | 0.028 | -0.013 | -0.016 | 0.058 | 0.025 | -0.068 | -0.259 (active) | 0.06 | 0.231 (active) | -0.094 | 0.041 | -0.043 | 0.189
TUBA3C (UniProt P0DPH7) | -0.012 | -0.15 | 0.01 | -0.013 | -0.018 | -0.037 | 0.042 | -0.023 | -0.035 | -0.005 | 0.038 | -0.003 | -0.078 | 0.009 | 0.03 | 0.072 | 0.055 | 0.014 | 0.012 | 0.023
TEX30 (UniProt Q5JUR7) | -0.021 | -0.066 | 0.066 | -0.097 | 0.07 | 0.047 | 0.007 | 0.101 | 0.041 | 0.058 | -0.07 | -0.122 | -0.035 | -0.517 (active) | 0.102 | 0.007 | -0.003 | 0.036 | 0.066 | 0.069
TPST2 (UniProt O60704) | -0.107 | 0.059 | 0.041 | -0.038 | -0.02 | 0.03 | -0.049 | 0.478 | 0.025 | 0.072 | 0.028 | 0.621 | -0.046 | -0.671 (active) | -0.029 | 0.109 | -0.043 | 0.057 | 0.022 | 0.126
TBL2 (UniProt Q9Y4P3) | 0.018 | -0.007 | 0.023 | 0.039 | -0.003 | 0.057 | -0.036 | 0.008 | 0.055 | -0.018 | -0.025 | -0.002 | -0.007 | -0.068 | 0.014 | -0.053 | 0.063 | 0.032 | -0.013 | 0.055
TXNRD2 (UniProt Q9NNW7) | -0.006 | 0.021 | 0.018 | 0.015 | 0.007 | 0.039 | -0.034 | 0 | 0.008 | -0.064 | 0 | -0.017 | 0.003 | -0.046 | 0.084 | 0.059 | -0.042 | -0.066 | 0.041 | 0.034
TUBB1 (UniProt Q9H4B7) | 0.026 | -0.059 | 0.021 | 0.07 | -0.005 | -0.015 | 0.071 | -0.013 | -0.034 | -0.047 | -0.006 | -0.007 | -0.025 | 0.093 | -0.01 | -0.015 | -0.027 | -0.046 | 0.036 | -0.06
TUBGCP4 (UniProt Q9UGJ1) | 0 | -0.081 | 0.007 | -0.023 | -0.025 | -0.049 | 0.047 | -0.007 | -0.018 | -0.043 | -0.022 | 0.011 | -0.012 | -0.007 | 0.03 | -0.125 | -0.022 | -0.041 | -0.076 | 0.019
TTC12 isoform 2 (UniProt Q9H892) | -0.024 | -0.279 | -0.06 | -0.05 | -0.041 | -0.052 | -0.03 | -0.145 | -0.043 | 0.137 | -0.053 | -0.153 | -0.068 | -0.416 | 0.143 | 0.031 | 0.092 | 0.022 | -0.14 | 0.445 (active)
